Bioassay records as filed in PubChem.
A selection: hits, their analogues and other compounds. The true share with any hit is near 19%.
TDP1 cell noCPT = qHTS for Inhibitors of human tyrosyl-DNA phosphodiesterase 1 (TDP1): qHTS in cells in absence of CPT. DT40 Tdp1-/- hTDP1 cells, no CPT, ATP luminescence, 48 h. Potency, µM (titrated, usually from 46.2 µM), inactives show at the highest dose activity change, negative = growth inhibition, actives largely listed as inhibitors. actives 15% (n = 420,000). AID 686978, 2013; further: nearly all actives have a fitted effect of over 55% in size
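Seeded 400 DT40-hTDP1 cells/well (vehicle DMSO, no 20 nM CPT); pinned compounds; ≥48 hr at 37 °C; CellTiter-Glo luminescence as viability measure.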
TDP1 cell CPT = DT40-hTDP1 cell growth loss with CPT. Potency, µM (highest dose often 46.2 µM), inactives show at the highest dose activity change, negative = growth inhibition, actives largely listed as inhibitors. AID 686979. actives 12% (n = 420,000). chicken DT40 Tdp1-/-;hTDP1 cells + 20 nM CPT, ATP luminescence, 48 h; further: nearly all actives have a fitted effect of over 55% in size
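Chicken DT40 Tdp1-/- cells stably complemented with human TDP1 were seeded at 400 cells/well in medium containing 20 nM camptothecin, exposed to pin-transferred compounds, and grown at 37 °C for at least 48 hr. Viability was read as ATP luminescence.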
HT1080NT lethal = kills 2HG-producing HT-1080-NT fibrosarcoma cells; AID 686970; HT-1080-NT fibrosarcoma viability, CellTiter-Glo ATP luminescence, 48 h; actives 1.6% (n = 360,000); Potency, µM (highest dose often 46.1 µM), inactives show at the top dose activity, negative = less viability, actives largely listed as cytotoxic;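 further: NT is the 2HG producing partner of a matched IDH1 knockdown line; 0% = DMSO-treated cells and -100% = media-only wells without cells; nearly all actives have a fitted effect of over 55% in size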
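Viability by CellTiter-Glo luminescence after 48 h compound exposure at 37C of HT-1080-NT cells (750/well, RPMI, 5% FBS). % activity scaled between DMSO wells and medium-only wells, then curve-fitted and categorized by curve class.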
HT1080 IDH1KD tx = kills HT-1080 cells with IDH1 knockdown; HT-1080 IDH1 knockdown viability, ATP luminescence, 48 h; Potency, µM (doses to about 46.1 µM), for the others: at the top dose activity, negative = toxicity, actives largely listed as cytotoxic; actives 2% (n = 360,000); AID 686971;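 further: 0% = DMSO wells and -100% = cell-free medium wells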
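Assay cells: HT-1080 with IDH1 knockdown, 750 per well, RPMI/5% FBS. Exposure: 48 h at 37 °C following 2 h pre-incubation. Read: CellTiter-Glo luminescence; fitted concentration-response, curve class assigned.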
KB-V1 MDR tox = KB-V1 MDR subline cytotoxicity | KB-V1 MDR cells viability, CellTiter-Glo, 72 h | Potency, µM (series often up to 46.1 µM), actives largely listed as cytotoxic | actives 3.4% (n = 400,000) | AID 1347076; further: nearly all actives have a fitted effect of over 60% in size
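Readout: CellTiter-Glo luminescence, 10 min after addition. Cells: KB-V1 MDR subline, 72 h at 37 degrees C with compound. Analysis: corrected, normalized data fitted to concentration-effect curves.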
KB-3-1 tox = KB-3-1 parental cell cytotoxicity; Potency, µM (highest dose often 46.1 µM), hits mostly cytotoxic; KB-3-1 viability, CellTiter-Glo ATP luminescence, 72 h; AID 1347075; actives 1.4% (n = 400,000); further: nearly all actives have a fitted effect of over 60% in size
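Screening of KB-3-1 cells (DMEM, 10% FBS, phenol-red free) ran from lowest to highest compound concentration; after 72 h at 37 °C viability was read luminescently and curves fitted.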
The depositor's hits bear a star. The call rests on the fitted dose curve; in most records, active means well fitted curve in the direction sought with a large enough effect; inconclusive means small, poorly fitted or top-dose-only effect, or another doubt; inactive means no such curve, though single readings can be large; an effect the other way counts as inactive or inconclusive. Unless noted, on the % scale 0 is the no-effect control and ±100 the full control effect; potency means the concentration at half of the fitted maximal effect.

What do the screens show for `CCN1CCN(c2ccc(NC(=O)CCc3c(C)nc4c(-c5ccccc5)c(C)nn4c3C)cc2)CC1`?
TDP1 cell noCPT: 16.4µM*; TDP1 cell CPT: inconclusive; HT1080NT lethal: -12.0%; HT1080 IDH1KD tx: inconclusive; KB-V1 MDR tox: inconclusive; KB-3-1 tox: inconclusive

How did CC(C)CNc1ncnc2c1ncn2[C@H]1CN(CCc2ccccc2)C[C@@H](CO)O1 do in these assays?
TDP1 cell noCPT: -28.1%; TDP1 cell CPT: -10.3%; HT1080NT lethal: 3.0%; HT1080 IDH1KD tx: 26.8%; KB-V1 MDR tox: inactive; KB-3-1 tox: inactive

Results for O=C(CCS(=O)(=O)c1nc(-c2cccs2)cc(C(F)(F)F)n1)Nc1cccc(O)c1 ?
TDP1 cell noCPT: 5.17µM*; TDP1 cell CPT: 2.31µM*

Results for Cc1ccc(-c2csc(C(C)(O)c3ccc(F)c(F)c3)n2)cc1C (centres undefined) ?
TDP1 cell noCPT: -25.8%; TDP1 cell CPT: inconclusive; HT1080NT lethal: inconclusive; HT1080 IDH1KD tx: inconclusive; KB-V1 MDR tox: inactive; KB-3-1 tox: inactive

Results for CCOC(=O)CNc1ncnc2c1nnn2C ?
TDP1 cell noCPT: -9.8%; TDP1 cell CPT: 20.2%

How did CCCCNc1c(-c2ccccn2)nc2nc(C)cc(C)n12 do in these assays?
TDP1 cell noCPT: inconclusive; TDP1 cell CPT: inconclusive; HT1080NT lethal: -2.6%; HT1080 IDH1KD tx: 1.3%; KB-V1 MDR tox: inconclusive; KB-3-1 tox: inactive

What do the screens show for `Cc1ccsc1C(=O)N(c1nc2ccccc2s1)c1c(C)cccc1C`?
TDP1 cell noCPT: 23.1µM*; TDP1 cell CPT: inconclusive; HT1080NT lethal: 14.1%; HT1080 IDH1KD tx: 11.7%; KB-V1 MDR tox: inconclusive; KB-3-1 tox: inconclusive

How did CCc1c(C)sc(NC(=O)c2cc3nc(-c4ccc(OC)cc4)cc(C(F)(F)F)n3n2)c1C(=O)OC do in these assays?
TDP1 cell noCPT: -3.4%; TDP1 cell CPT: 5.0%; KB-V1 MDR tox: inactive; KB-3-1 tox: inactive

What do the screens show for `CCOC(=O)c1cnc2cc(C(F)(F)F)ccc2c1Nc1cc(C)ccc1OC`?
TDP1 cell noCPT: inconclusive; TDP1 cell CPT: -2.7%; KB-V1 MDR tox: inactive; KB-3-1 tox: inactive

How did COc1ccc(Nc2ccc3c(c2)=NC2(CCCCC2)[N+]=3[O-])cc1 do in these assays?
TDP1 cell noCPT: 2.59µM*; TDP1 cell CPT: 2.59µM*; HT1080NT lethal: inconclusive; HT1080 IDH1KD tx: inconclusive; KB-V1 MDR tox: inconclusive; KB-3-1 tox: 14.6µM*

How did O=C(N/N=C/c1c(F)c(F)c(F)c(F)c1F)c1ccc(Cn2cc(Br)cn2)o1 do in these assays?
TDP1 cell noCPT: 14.6µM*; TDP1 cell CPT: 16.4µM*; HT1080NT lethal: 3.1%; HT1080 IDH1KD tx: -1.4%; KB-V1 MDR tox: inactive; KB-3-1 tox: inactive

Results for O=C(COc1ccccc1Cl)N(Cc1ccco1)Cc1ccco1 ?
TDP1 cell noCPT: 23.1µM*; TDP1 cell CPT: inconclusive

How did Cc1cccc(C(=O)NNC(=O)c2c(-c3ccccc3Cl)noc2C)c1O do in these assays?
TDP1 cell noCPT: 29.1µM*; TDP1 cell CPT: inconclusive; HT1080NT lethal: -15.5%; HT1080 IDH1KD tx: -8.2%; KB-V1 MDR tox: inconclusive; KB-3-1 tox: inconclusive

What do the screens show for `Cc1ccc2nc(N(CCN(C)C)C(=O)/C=C/c3cccs3)sc2c1`?
TDP1 cell noCPT: 16.4µM*; TDP1 cell CPT: inconclusive; HT1080NT lethal: -28.5%; HT1080 IDH1KD tx: inconclusive; KB-V1 MDR tox: inactive; KB-3-1 tox: inactive

How did Cc1ccccc1C(=O)N(C)[C@H]1C[C@H]2c3[nH]c4ccccc4c3CCN2C[C@H]1[C@H](C)O do in these assays?
TDP1 cell noCPT: inconclusive; TDP1 cell CPT: inconclusive; HT1080NT lethal: -1.8%; HT1080 IDH1KD tx: 0.1%; KB-V1 MDR tox: inactive; KB-3-1 tox: inactive

How did C=Cc1ccc(CC2(C)C(=O)Nc3ccc(Cl)cc32)cc1 (centres undefined) do in these assays?
TDP1 cell noCPT: -27.1%; TDP1 cell CPT: -12.2%; HT1080NT lethal: -27.7%; HT1080 IDH1KD tx: -26.8%; KB-V1 MDR tox: inactive; KB-3-1 tox: inactive

How did CCOc1cc(/C=C2\CCCC(C(=O)C(F)(F)F)=C2O)ccc1O do in these assays?
TDP1 cell noCPT: 23.1µM*; TDP1 cell CPT: 23.1µM*; HT1080NT lethal: inconclusive; HT1080 IDH1KD tx: inconclusive; KB-V1 MDR tox: inactive; KB-3-1 tox: inactive

Results for Cc1[nH]c2ccc(C(=O)OC(C)C(=O)NCc3ccccc3)cc2c1C (centres undefined) ?
TDP1 cell noCPT: 6.51µM*; TDP1 cell CPT: 13µM*; HT1080NT lethal: inconclusive; HT1080 IDH1KD tx: inconclusive; KB-V1 MDR tox: 16.4µM*; KB-3-1 tox: 16.4µM*

Results for COc1ccc2nc(-c3ccc(N)cc3)[nH]c2c1 ?
TDP1 cell noCPT: inconclusive; TDP1 cell CPT: inconclusive; HT1080NT lethal: -13.4%; HT1080 IDH1KD tx: -0.7%; KB-V1 MDR tox: inactive; KB-3-1 tox: inactive

What do the screens show for `Cc1ccc(C)c(NC(=O)N2CCC(N3CCN(Cc4ccc(F)cc4)C(=O)C3=O)CC2)c1`?
TDP1 cell noCPT: 0.1%; TDP1 cell CPT: -22.0%; KB-V1 MDR tox: inactive; KB-3-1 tox: inactive

What do the screens show for `CCOC(=O)C1CCN(c2ncnc3c2oc2ccc(Cl)cc23)CC1`?
TDP1 cell noCPT: inconclusive; TDP1 cell CPT: inconclusive; HT1080NT lethal: inconclusive; HT1080 IDH1KD tx: -29.2%; KB-V1 MDR tox: inactive; KB-3-1 tox: inactive

How did CNC(=O)C[C@H]1C(=O)N(c2ccc(Br)cc2)C[C@@H]1C do in these assays?
TDP1 cell noCPT: -17.9%; TDP1 cell CPT: -8.2%; HT1080NT lethal: 0.0%; HT1080 IDH1KD tx: 0.6%; KB-V1 MDR tox: inactive; KB-3-1 tox: inactive
